Screens from PubChem.
Hits are enriched below; roughly 4.6% of the tested compounds scored in any of these assays.
tim23-1 inh = growth inhibitors of tim23-1 mutant yeast; inhibition, % at 20 µM; hit rate 1.3% among 330,000; AID 463212; S. cerevisiae tim23-1 growth, BacTiter-Glo luminescence, 24 h;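 active = growth inhibition of the mutant yeast at or above 50%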;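 note: temperature-sensitive mutant grown at 25 °C; plate controls were DMSO-treated mutant yeast for no effect and medium wells lacking yeast for full effect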
tim10-1 inh = growth inhibitors of tim10-1 mutant yeast; AID 463190; hit rate 2.2% among 330,000; S. cerevisiae tim10-1 ts strain growth, BacTiter-Glo, 24 h; inhibition, % at 20 µM;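 active = inhibition of at least 40%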;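 note: mutant grown at 25 °C; 0% = DMSO wells with yeast and 100% = wells holding no yeast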
PfHsp90 yeast 2 = inhibits growth of yeast expressing Plasmodium falciparum Hsp90; S. cerevisiae expressing PfHsp90, BacTiter-Glo ATP, 48 h; yeast lacking PDR1 and PDR3 efflux regulators; inhibition, % at 9.4 µM; hit rate 0.32% among 310,000;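 active = every replicate shows inhibition above about 80%, whatever the replicate mean, limit read from the data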;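 note: 0% = DMSO neutral controls and 100% = 20 µM radicicol positive controls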
SKKanGAS inh = blocks kanamycin growth of S. pyogenes SKKanGAS strain | hit rate 1.3% among 300,000 | inhibition, % at 7.5 µM | BacTiter-Glo, 6 h;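 active = mean replicate score, as percent of positive control median, at least 50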;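 note: strain carries kanamycin resistance gene driven by streptokinase promoter and grows in 40 µg/ml kanamycin; loss of luminescence reflects streptokinase promoter inhibition or plain growth inhibition; 0% = median of DMSO wells and 100% = positive control at its reference dose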
NALP3 yeast inh = NALP3 inhibition in yeast; inhibition, % at 10 µM; hit rate 0.39% among 330,000; Yeast reconstituted NLRP3/ASC/caspase-1, beta-gal luminescence, 24 h;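 active = inhibition of 50% or more; inactive = inhibition below 50%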;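 note: plate controls were induced DMSO wells for no effect and uninduced yeast grown without galactose for full effect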
TIM10 inh = inhibits growth of TIM10 yeast strain | S. cerevisiae TIM10 strain growth, BacTiter-Glo luminescence, 24 h | inhibition, % at 10 µM | hit rate 1.4% among 330,000;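 active = inhibition of 40% or more at the single tested concentration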;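 note: wild-type TIM10 isogenic control strain grown at permissive 25 °C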
NALP3 confirm = NALP3 inhibition confirmation in yeast. shares compounds with NALP3 yeast inh. yeast expressing human NALP3, luminescence. inhibition, % at 10 µM. hit rate 81% among 1,300; in the data active = inhibition above about 48%
Casp1-ASC yeast = counter-screen for NALP3 inhibitors: yeast caspase-1-ASC; shares compounds with NALP3 yeast inh; yeast expressing Caspase-1-ASC, luminescence counter screen; inhibition, % at 10 µM; hit rate 66% among 1,000; AID 488784
NALP3 retest = yeast NALP3 inhibition, confirmed on retest; shares compounds with NALP3 yeast inh; yeast expressing human NALP3, luminescence read-out; inhibition, % at 10 µM; hit rate 53% among 1,000; AID 488794
tim10-1 conf = tim10-1 yeast growth inhibition, confirmed; shares compounds with tim10-1 inh; S. cerevisiae tim10-1 ts strain growth, BacTiter-Glo, 24 h; inhibition, % at 20 µM; hit rate 56% among 7,400;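 active = inhibition of yeast growth at or above a set limit in either of two repeat tests at 20 µM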;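 note: tim10-1 mutant grown at permissive 25 °C to find synthetic lethal compounds; 0% = DMSO yeast wells and 100% = medium wells without yeast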
TIM10 conf = confirmation of TIM10 yeast growth inhibitors; hit rate 63% among 4,600; S. cerevisiae tim10 strain growth, BacTiter-Glo luminescence, 24 h; inhibition, % at 10 µM; shares compounds with TIM10 inh;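 active = inhibition of yeast growth at or above a set limit in either of two replicates at 10 µM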;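 note: this counterscreen used the strain with wild-type TIM10; 0% = yeast with DMSO and 100% = medium wells lacking yeast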
The depositor's hits bear a star; · = no result shown; ! = a repeat was not active. Cut-off read from the data, not from the text of the source, unless noted: active = inhibition above about 50%; inactive = the rest.

SMILES	tim23-1 inh	tim10-1 inh	PfHsp90 yeast 2	SKKanGAS inh	NALP3 yeast inh	TIM10 inh	NALP3 confirm	Casp1-ASC yeast	NALP3 retest	TIM10 conf	others
Cc1cc(C)cc(C(=O)/C=C2\NC(=O)CS2)c1	43	20	-4	-1	66*	50*	77*	80*	71*	34*
COc1ccccc1OCCNC(=O)C1CC(=O)N(c2cccc(SC)c2)C1 (centres undefined)	10	18	19	0	10	5	·	·	·	·
Cc1nn(-c2ccc(Cl)cc2)c(=O)c2ccccc12	18	7	-5	4	2	-8	·	·	·	·
O=C(Nc1nccs1)c1cc2c(s1)-c1ccccc1OC2	25	59*	26	39	54*	22	67*	14	18	·	tim10-1 conf=5
CN(CCO)c1cc(Sc2nc3ccccc3s2)c2nonc2c1[N+](=O)[O-]	14	41*	6	67*	62*	53*	65*	·	·	26*	tim10-1 conf=39*
COc1ccc(C(C)(C)C)cc1NC(=O)C1CC(=O)N(C2CCCC2)C1 (centres undefined)	-2	-3	·	·	-5	-2	·	·	·	·
CCOC(=O)CNC(=S)n1ncnc1N	12	18	3	-6	27	11	·	·	·	·
CCOc1ccccc1OCCCC(=O)NNC(=O)c1nn(C)c(=O)c2ccccc12	-15	7	-3	·	2	6	·	·	·	·
CC(C)(C)c1ccc(-c2conc2N)cc1	46	55*	-33	-6	59*	43*	69*	66*	48	47*	tim10-1 conf=41*
COC(=O)Cc1ccc(NC(=S)NCc2ccccc2OC)cc1	-7	20	9	3	18	11	·	·	·	·
COc1ccc2nc(NC3=NCCC3)sc2c1	12	9	-12	2	32	18	·	·	·	·
CN1C/C(=C/c2ccsc2)C(=O)/C(=C/c2ccsc2)C1	32	54*	0	7	63*	49*	56*	79*	65*	33*	tim10-1 conf=31*
O=C(Nc1ccc2c(c1)OCO2)c1cccc(Cl)c1	43	9	27	-1	56*	32	58*	62*	61*	·
N#Cc1nc(COc2ccccc2)oc1N1CCCCCC1	18	18	-11	-1	52*	75*	71*	50	37	4
C#CCOc1coc(COC(=O)c2ccccc2)cc1=O	3	-3	-8	-5	13	0	·	·	·	·
Cc1nnc(SCC(=O)N(C2CCCCC2)C2CCS(=O)(=O)C2)n1N (centres undefined)	10	20	·	-10	14	9	·	·	·	·
O=C(COC(=O)CNC(=O)c1ccccc1Cl)Nc1cc(C(F)(F)F)ccc1Cl	16	7	2	·	13	4	·	·	·	·
O=C(Nc1nc2c(s1)CCCC2)c1cccs1	6	44*	54	·	50*	44*	55*	88*	72*	12	tim10-1 conf=30*
NC(=NCCCCCCN=C(N)/N=C(\N)Nc1ccc(Cl)cc1)/N=C(\N)Nc1ccc(Cl)cc1	23	66*	51	103*	69*	-229	74*	61*	52*	·	tim10-1 conf=41*!
O=C(Nc1cccc(F)c1)c1ccc2c(c1)OCCO2	45	27	5	-4	67*	41*	70*	62*	60*	53*
Cc1sc2ncnc(N3CCC(C(=O)Nc4nc(-c5cccs5)cs4)CC3)c2c1C	25	9	·	40	23	14	·	·	·	·
Cc1ccc(-c2nc(-c3ccccn3)no2)cc1[N+](=O)[O-]	18	8	7	19	18	1	·	·	·	·
c1ccc(Nc2cc(-c3ccccc3)nc3ncnn23)cc1	35	48*	17	-3	14	57*	·	·	·	48*	tim10-1 conf=43*
